By inhibition is commonly meant the relative decrease from the control value, in per cent.

In all, about 290,000 compounds went through this assay and about 11,000 (3.8%) were called active.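 Rule for the calls: active = mean replicate inhibition above about 79%, with every replicate also reaching it (limit read from the data); inconclusive = only one of the two criteria met; inactive = mean below limit and not every replicate reaching it.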 The list comes from a sample in which actives are over-represented; it also holds similar structures and randomly drawn compounds.

The target of this experiment is FAD-linked sulfhydryl oxidase ALR (Homo sapiens) (UniProt P55789). In words: inhibitors of human ALR sulfhydryl oxidase, primary screen, biochemical, H2O2 detection, HRP-luminol luminescence, single point (AID 485317). Particulars: purified ALR, DTT oxidation, active compounds read high, concentration not given here.
Chain of FAD-linked sulfhydryl oxidase ALR (Homo sapiens) (P55789 whole entry, looked up): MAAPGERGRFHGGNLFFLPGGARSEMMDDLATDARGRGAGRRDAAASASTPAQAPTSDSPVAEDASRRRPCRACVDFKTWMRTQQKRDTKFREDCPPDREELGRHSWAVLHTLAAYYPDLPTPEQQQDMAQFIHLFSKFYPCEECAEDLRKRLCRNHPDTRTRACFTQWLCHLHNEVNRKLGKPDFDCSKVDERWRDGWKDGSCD
Regarding `O=C(COC(=O)CN1C(=O)C2CCCCC2C1=O)Nc1ccc(F)c(F)c1F` (stereo not given), the inhibition was -5.29% (inactive). The figure for `Cc1ccc(N2C(=O)C3CC3C2=O)cc1` (stereo not given) is -2.01% (inactive); for `O=C(NCc1ccc(Cl)cc1)C(=O)NCC1CCCN1S(=O)(=O)c1cccs1` (stereo not given) it is -0.71% (inactive); for `Cc1ccc(NC(=O)CSc2sc3c(O)cc(=O)[nH]c3c2C#N)cc1C` it is 98.4% (active). With `Cc1ccc(C)c(OCCC(=O)Nc2cccc(S(=O)(=O)N3CCCC3)c2)c1`, the inhibition was -0.0535% (inactive).

On to `COc1ccc(S(=O)(=O)NC(C)C(=O)Nc2cccc([N+](=O)[O-])c2)cc1` (stereo not given), for which the inhibition was 3.92% (inactive). Take `CC(C)n1c(=S)[nH]c2cc(C(F)(F)F)ccc21`: the inhibition is 25.9% (inactive). Turning to `CC(C)(C)S(=O)(=O)c1ccccc1-c1noc(-c2ccccc2)c1C(N)=O`, the inhibition is -2.96% (inactive). As for `C=CCn1c(SCc2ccc(C(=O)NCCO)cc2)nc2ccccc2c1=O`, the figure is 98.7% (active); as for `Cc1ccc2nc(NC(=O)C3CSC4(C)CCC(=O)N34)sc2c1` (stereo not given), -0.552% (inactive). As for `COc1ccccc1-c1nnc2n1N=C(c1ccc(OC(F)F)c(OCC3CC3)c1)CS2`, the figure is 0.875% (inactive).

Regarding `CCn1c(SCC(=O)Nc2nccs2)nnc1-c1ccncc1`, the inhibition was -12.3% (inactive). With `Cc1ccc(N/N=C2\COC(C)(C)CC2=O)cc1`, the inhibition was 98.6% (active).

For `CC(=O)Nc1ccc(NC(=O)COC(=O)C2CCC(C(C)(C)C)CC2)cc1` (stereo not given), the inhibition is -2.92% (inactive). On to `Cc1cc(OCC(=O)N(C)c2c(N)n(Cc3ccccc3)c(=O)[nH]c2=O)c(C(C)C)cc1Cl`, for which the inhibition is -4.09% (inactive). The figure for `O=C(CN1CCN(c2ccccc2O)CC1)NC(=O)NCc1ccccc1` is 13.1% (inactive); for `S=C(NN=C1CCN(Cc2ccccc2)CC1)NC1CCCCC1` it is 94.2% (active); for `O=C(CNC(=O)c1cccnc1)N/N=C/c1cc(Br)c(O)c(Br)c1` it is 43.1% (inactive). Consider `NC(=O)c1c(Nc2nc3c(F)cccc3s2)sc2c1CCCC2`, for which the inhibition was 87.1% (active). As for `O=C(c1ccncc1)N1CCN(S(=O)(=O)c2cc(C(F)(F)F)cc(C(F)(F)F)c2)CC1`, the figure is -17.2% (inactive). The figure for `CC(=O)N/N=C(\C)c1ccc(Br)cc1Br` is -9.48% (inactive); for `Cn1c(SCC(=O)Nc2cccc(O)c2)nnc1-c1ccc(S(=O)(=O)N2CCOCC2)cc1` it is 16.7% (inactive). As for `CSCC(NS(=O)(=O)c1ccc(C)cc1)C(=O)O` (stereo not given), the figure is 19.4% (inactive). Turning to `OCCNc1nc(Nc2ccc(Cl)c(Cl)c2)nc2ccccc12`, the inhibition is 19.6% (inactive). The figure for `O=C(NCc1ccccc1CN1CCCC1)c1cccc(S(=O)(=O)Nc2ccc(F)cc2)c1` is -1.54% (inactive). Take `N/C(Cc1ccc([N+](=O)[O-])cc1)=N\OC(=O)COc1ccc2ccccc2c1`: the inhibition was -17.6% (inactive).

In the case of `CCOC(=O)C1CCN(C(=O)c2cccc(S(=O)(=O)N(CC)c3ccccc3)c2)CC1`, the inhibition is -13.6% (inactive). As for `O=C(O)c1n[nH]nc1-c1ccccc1`, the figure is -0.621% (inactive); as for `O=C(NCC(=O)N1CCCC(C(F)(F)F)C1)c1ccccc1F` (stereo not given), -7.32% (inactive); as for `C=CCNC(=O)CSc1nc2scc(-c3ccco3)c2c(=O)n1CC=C`, -0.872% (inactive). As for `C=C1c2cc(CC)ccc2NC(=O)N1c1ccc(C)cc1`, the inhibition was 96.2% (active). The figure for `Cc1cc(O)c(C2(O)C(=O)Nc3ccccc32)cc1C` (stereo not given) is 16.1% (inactive); for `Cc1cccc(NS(=O)(=O)c2ccc(C)c(C(=O)NCc3cccnc3)c2)c1` it is -5.85% (inactive). Regarding `CC(=O)Nc1ccc(SC[C@H](Cc2ccccc2)N2CC[C@@H](C)CCC2=O)cc1`, the inhibition was 97.9% (active). The figure for `Cc1c(O)c(C)c2c(c1O)C(=O)C[C@@H](c1ccccc1)O2` is 2.46% (inactive); for `O=C1CCCCC1Sc1ccc(Cl)cc1[N+](=O)[O-]` (stereo not given) it is -27.8% (inactive); for `O=C(N[C@@H](Cc1ccccc1)C(=O)OCc1ccccc1)c1nc[nH]c1C(=O)NC1CCNCC1` it is 63.1% (inactive).

For the molecule `Cc1cc(NC(=O)CSCC(=O)NC(C)c2ccccc2)no1` (stereo not given), the inhibition is -11.9% (inactive).

Turning to `CCCCn1c(N)c(N(CCOC)C(=O)CSCC(=O)Nc2cccc(C)c2)c(=O)[nH]c1=O`, the inhibition is 6.91% (inactive).

`COc1cc(C(=S)NC2CCCCC2)ccc1O`: the inhibition is 98.5% (active).

Turning to `CCOC(=O)Cc1ncccc1C(=O)Nc1ccc(OC)cc1`, the inhibition is 10.7% (inactive). As for `CC(=O)Nc1ccc(-c2nc3ccccc3o2)cc1`, the figure is -1.09% (inactive); as for `CCOC(=O)c1sc2nc(C)[nH]c(=O)c2c1C`, -7.28% (inactive).

With `O=C(Nc1cccc(S(=O)(=O)N2CCCC2)c1)c1cncc(Br)c1`, the inhibition was -0.493% (inactive). The figure for `O=C(CSc1ccccc1)Nc1cccc(S(=O)(=O)N2CCOCC2)c1` is -1.29% (inactive).

The values above are taken from PubChem BioAssay AID485317 (Broad Institute, 2010).
